# RecA intein inh = inhibitors of M. tuberculosis RecA intein splicing. hit rate 0.75% among 290,000. P9WHJ3. cell-free RecA intein splicing, fluorescence. inhibition, % (concentration not given with the values). AID 2221; in the data active = inhibition above about 30%;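 note: 0% = vehicle wells and 100% = reference inhibitor control wells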
# PriA SSB inh = K. pneumoniae PriA-SSBct interaction inhibition. AlphaScreen SSBct-PriA binding, biotinylated peptide. inhibition, % at 33 µM. hit rate 0.6% among 430,000. AID 1272365; in the data active = inhibition mostly above about 37%, no sharp cut-off; inactive = mostly below about 20%;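 note: plate controls were negative control peptide for no effect and reference peptide for full effect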
# CCHFV vOTU inh = blocks the CCHF virus ovarian tumor domain protease. inhibition, % at 11.5 µM. CCHFV vOTU protease, Pep-AMC fluorescence. hit rate 0.55% among 370,000. AID 651958; in the data active = inhibition above about 30%; note: 0% = vehicle wells with enzyme and 100% = no enzyme wells
# VHR inh abs = blocks human VHR1 dual specificity phosphatase; hit rate 0.52% among 290,000; inhibition, % at 13.3 µM; recombinant VHR phosphatase, pNPP absorbance; in the data active = inhibition above about 50%
# Target sequence (P51452 whole entry, looked up): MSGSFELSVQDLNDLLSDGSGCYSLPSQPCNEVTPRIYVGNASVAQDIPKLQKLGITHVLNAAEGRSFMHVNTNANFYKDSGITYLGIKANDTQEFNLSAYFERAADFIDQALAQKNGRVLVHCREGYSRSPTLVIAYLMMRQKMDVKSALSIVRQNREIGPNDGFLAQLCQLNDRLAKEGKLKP
# SARS 3CLpro inh = SARS-CoV 3CLpro protease inhibition | hit rate 0.14% among 290,000 | inhibition, % at 6 µM | AID 1706 | recombinant SARS-CoV 3CLpro, quenched FRET peptide cleavage; in the data active = inhibition above about 12%
# GFP chromophore = counter-screen GFP chromophore formation inhibition; EC50, µM; cell-free GFP chromophore formation, fluorescence; AID 434968; shares compounds with RecA intein inh; hit rate 83% among 2,100; call rule not given here
# * = called active by the depositor; / = not tested or not shown. Shown are actives, neighbours in structure and some others; about 1.7% of the full set was active somewhere.
SMILES,RecA intein inh,PriA SSB inh,CCHFV vOTU inh,VHR inh abs,SARS 3CLpro inh,GFP chromophore
COc1cccc(NC(=O)CSc2c3c(nc4ccccc24)CCCC3)c1,69.8*,4.0,-12.3,4.3,0.1,24.3*
CC1=NN(c2ccc(C)cc2C)C(=O)C1C(c1ccccc1)C1C(=O)N(c2ccc(C)cc2C)N=C1C (stereo not drawn),89.7*,-2.5,/,3.2,1.3,1.14*
O=C(Nc1ccc(-c2cn3ccsc3n2)cc1)c1ccc(F)cc1F,/,5.0,/,/,/,/
CS(=O)(=O)c1ccc(C(=O)OCc2nnc(-c3ccccc3)o2)cc1[N+](=O)[O-],73.5*,10.0,-7.8,9.1,-3.6,13.6*
CCc1nnc(SCC(=O)Nc2ccc(N3CCOCC3)cc2)o1,-2.8,1.3,7.1,22.7,3.7,/
CSc1ccccc1CN1CCC(CNC(=O)c2nc3ccccc3s2)CC1,/,-10.0,/,/,/,/
O=C(COc1ccccc1F)NCC1CCN(Cc2ccccc2)CC1,/,-18.0,/,/,/,/
O=C(CSc1nc2ccsc2c(=O)n1CCc1cccs1)Nc1nccs1,/,-3.0,/,/,/,/
COc1ccc(S(=O)(=O)C2CN(C(=O)c3ccccc3Cl)C2)cc1,/,-14.0,/,/,/,/
O=C1C(Nc2ccccc2)=C/C(=N/S(=O)(=O)c2cccs2)c2ccccc21,38.5*,/,/,1.5,5.2,0.277*
CC(CNc1ccccc1O)C(=O)O (stereo not drawn),50.4*,5.4,21.6,11.0,-0.5,17.4*
Cc1cc(C)cc(NS(=O)(=O)C2CC2)c1,/,-5.0,/,/,/,/
O=C(Nc1nnc(C2CCCCC2)s1)c1cccs1,0.3,-4.3,5.9,-8.7,0.5,/
O=C(CSc1ncc(-c2ccc(F)cc2)n1Cc1ccco1)Nc1ccc2c(c1)OCO2,2.8,29.9,5.1,-3.4,6.1,/
CSc1ncc(Cl)c(C(=O)Nc2nnc(SC/C=C/c3ccccc3)s2)n1,-2.4,3.6,1.4,17.1,1.5,/
CCc1nnc(NC(=O)c2nc(S(=O)(=O)Cc3cccc(C)c3)ncc2Cl)s1,74.9*,0.1,-5.0,-9.9,0.4,15.6*
CC1=C(C)/C(=N/OC(=O)c2cccc([N+](=O)[O-])c2)C=CC1=O,47.4*,/,/,-9.2,4.1,>38
Cc1ccc(=O)n(CC(=O)NCc2sc(-c3ccccc3C)nc2C)n1,/,-10.0,/,/,/,/
Oc1ccc(CN2CCCc3ccccc32)c2cccnc12,-3.1,16.1,/,-2.4,8.6,/
O=C(OCn1ncc(Br)c(Br)c1=O)c1ccc(F)cc1,72.6*,6.0,/,15.2,3.7,2.18*
C=CCCC(=O)N(CCc1cccs1)Cc1ccoc1,/,-5.0,/,/,/,/
O=C(Nc1nc(C(=O)N2CCN(c3ccc(F)cc3)CC2)cs1)c1ccccc1,/,-9.0,/,/,/,/
Cc1ccccc1NC(=O)C(=Cc1ccc(C(=O)O)cc1)C(=O)Nc1ccccc1C,68.4*,-3.8,0.7,17.8,-1.1,16.3*
O=C(Oc1ccc(Br)cc1)C1CC(=O)N(c2ccc(F)cc2)C1 (stereo not drawn),37.0*,-7.8,-8.1,1.8,1.3,35*
COc1ccc(Cl)c2sc(NC(=O)c3cc(C)no3)nc12,/,-8.0,/,/,/,/
SMILES,RecA intein inh,PriA SSB inh,CCHFV vOTU inh,VHR inh abs,SARS 3CLpro inh,GFP chromophore
COCc1[nH]nc2c1C1(CCSCC1)C(C#N)=C(N)O2,74.3*,-4.3,8.8,-18.3,0.1,20*
O=c1cc(C23CC4CC(CC(C4)C2)C3)[nH][nH]1,90.6*,0.3,8.4,28.4,-5.0,10*
CC(C)[C@H](Nc1ccc(C(F)(F)F)cc1[N+](=O)[O-])C(=O)O,1.5,-1.0,19.6,-8.5,2.1,/
COc1ccc(N(C)C(=O)c2cc3c(s2)-c2c(C)cccc2OC3)c(OC)c1,33.5*,-0.7,-11.5,20.5,5.4,>38
Cc1ccc(S(=O)(=O)N2C(=O)CCC2C(=O)N2CCN(C)CC2)cc1 (stereo not drawn),-1.7,-4.6,6.7,0.1,-4.2,/
CCOC(=O)c1oc2nc(CC(C)C)c3c(c2c1N)CCC3,31.4*,-19.4,-63.8,44.7,-3.0,>38
CS(=O)(=O)c1ncc(Cl)c(C(=O)Nc2ccc3ccccc3c2)n1,30.9*,-10.9,10.4,16.6,4.1,12.4*
Cc1nc(Nc2ccc(O)cc2)c2c3c(sc2n1)CCCC3,30.2*,3.2,/,36.0,-1.6,>38
O=C(COc1ccc(Cl)cc1)N1CCN(c2cc3c(nn2)CCCC3)CC1,/,-9.0,/,/,/,/
N#Cc1c(N(CCO)CCO)nc(N)c2c(N)nc3c(c12)CC(=O)N3CC1CCCO1 (stereo not drawn),-44.1,30.9,-7.7,9.1,-3.2,/
Cc1ccc(S(=O)(=O)NCCCNS(C)(=O)=O)cc1,-1.2,-0.6,-3.2,2.6,5.8,/
O=c1[nH]c2ccccc2n1C1=CCCC1,0.8,-21.0,8.2,13.9,-2.0,/
O=C(N/N=C/c1ccc(OC(=O)c2ccco2)cc1)c1ccc[n+]([O-])c1,31.7*,/,2.0,/,/,>38
COc1ccccc1-c1cc(C(F)(F)F)nc(S(=O)(=O)CCCC(=O)N2CCOCC2)n1,47.6*,-14.6,5.7,8.5,-1.1,16.2*
Cc1ccc2c(c1)N(C(=O)CSc1nnc3n(Cc4ccco4)c(=O)c4sccc4n13)CCO2,/,-14.0,/,/,/,/
Cc1ccc(S(=O)(=O)Oc2ccccc2)cc1,/,-30.3,-3.6,/,/,/
COc1cc(C(=O)Nc2ccccc2-c2nc3ccccc3s2)cc(OC)c1OC,/,-24.0,/,/,/,/
COc1cc(/C=N/NC(=O)c2ccc(F)cc2)ccc1OC(=O)c1ccco1,30.5*,/,5.5,-5.7,5.8,>38
C#CCOc1ccc(Br)cc1C(c1c(C)[nH][nH]c1=O)c1c(C)[nH][nH]c1=O,94.0*,-11.0,-7.5,7.9,-0.3,2.21*
CC1(C)c2ssc(=S)c2-c2ccccc2N1C(=O)CSC1=NCCS1,51.1*,72.8,-6.2,1.8,5.3,4.56*
COc1ccc(C2C(C#N)=C(N)Oc3n[nH]c(C)c32)cc1CSc1ccccn1 (stereo not drawn),80.5*,3.2,12.7,-5.8,-0.6,17.2*
Cc1cc(C)cc(CC(Cc2nc3ccccc3[nH]2)c2nc3ccccc3[nH]2)c1 (stereo not drawn),35.7*,16.6,0.3,-2.4,-1.7,>38
CCOc1ccccc1C1C(C#N)=C(N)Nc2onc(-c3ccccc3)c21 (stereo not drawn),78.1*,-9.9,-12.0,15.1,3.1,16.2*
Cc1nnc(SCC(=O)NCc2ccco2)n1-c1ccccc1,-2.5,-20.2,10.1,10.7,0.6,/
CC(=O)n1cc(N(C(=O)CCl)c2ccc(C)cc2)c2ccccc21,91.2*,-4.8,1.9,29.8,8.9,1.73*
O=C(Nc1cnc2ccccc2c1)c1cccc([N+](=O)[O-])c1,/,2.0,/,/,/,/
CCOC(=O)C1=C(C)OC(N)=C(C#N)C1c1ccc(OC)c(CSc2ccccn2)c1 (stereo not drawn),5.0,-0.7,7.9,4.0,0.8,/
COc1ccc(-c2cc(C(F)(F)F)nc(S(=O)(=O)CCCC(=O)Nc3cccc(O)c3)n2)cc1OC,62.3*,-9.9,-9.6,29.5,-4.3,18.7*
O=C(NC(=S)Nc1ccccc1N1CCCC1)c1ccco1,-0.2,2.3,21.3,23.9,4.8,/
COc1cccc(OCc2cc(C(=O)N(C)C3CC(C)(C)NC(C)(C)C3)no2)c1,-2.9,-4.4,-6.3,24.4,4.5,/

# Screening results from PubChem BioAssay.
